# Source: PubChem BioAssay AID1034 (Columbia University Molecular Screening Center, 2008)
# Some of the results follow. A number with no mark means an inactive call.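 The calls were made as follows: active = activation above 30% in triplicate retests at 2 µM, then confirmed by visual review of the well images; inactive = the rest.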
# Assay: potentiators of TNFa-induced VCAM1 expression, confirmation, imaging, HUVEC, triplicate retest (AID 1034);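 also: scaled per plate between unstimulated and TNFa-stimulated DMSO control wells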
# Settings: HUVEC TNFa-stimulated VCAM-1 immunofluorescence imaging; at 2 µM; stronger effect = higher value
smiles,measurement,value
COC(=O)CN1C(=O)C2(C(C(=O)OC)=C(N)Oc3ccccc32)C2=C1CC(C)(C)CC2=O (stereo unspecified),activation,-16.1%
